Measured values published in PubChem BioAssay.
For some of these results: Measured potencies and affinities stand elsewhere. The list shows a part of the results. Calls of active or inactive are those of the source.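 The calls were made as follows, unless noted: active = primary screen hit whose calcium fluorescence ratio, in both repeats, exceeds the weak agonist control mean by 3 SD; inactive = the rest.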

Columns and labels:
[1] = system: TRPC4 beta (transient receptor potential cation channel C4), mouse; assay: activators of mouse TRPC4 channel, confirmation, cell-based, Fluo4 calcium, HEK293 TRPC4beta/mu-opioid, duplicates, 10 µM (AID 2426;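 active = fluorescence ratio normalized to control raised more than 50% in primary screen plus both repeat runs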;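 also: percent rise of integrated ratio over buffer wells lacking compound which define 0%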); conditions: Fluo4 calcium fluorescence, at 10 µM; hits give high values
[2] = system: transient receptor potential cation channel C4 beta (TRPC4), mouse; assay: activators of mouse TRPC4 channel, confirmation, cell-based, second round, Fluo4, HEK293 TRPC4beta/mu-opioid, 1 µM (AID 2461;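 active = primary screen active and over 50% activation in each of two duplicate runs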;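 as to activation: 0% = wells without test compound as baseline of integrated fluorescence ratio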); conditions: Fluo4 calcium fluorescence, at 1 µM; hits give high values
[3] = system: TRPC4 (transient receptor potential cation channel C4 beta), mouse; assay: positive allosteric modulators of mouse TRPC4, confirmation, cell-based, second round, Fluo-4, HEK293 TRPC4beta/mu-opioid, 1 µM (AID 2554;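 active = primary screen hit whose fluorescence ratio, in both repeats, exceeds the weak agonist control mean by 3 SD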); conditions: DAMGO EC20, Fluo-4 calcium flux, at 1 µM; hits give high values
[4] = system: TRPC4 beta (transient receptor potential cation channel C4), mouse; assay: positive allosteric modulators of mouse TRPC4, confirmation, cell-based, Fluo-4, HEK293 TRPC4beta/mu-opioid (AID 2555); conditions: DAMGO EC20, Fluo-4 calcium flux, at 10 µM; hits give high values
[5] = target: Short transient receptor potential channel 4 (Mus musculus) (UniProt Q9QUQ5); assay: inhibitors of mouse TRPC4 channel, confirmation, cell-based, Fluo4, HEK293 TRPC4beta/mu-opioid (AID 2636;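 active = calcium signal cut by more than 3 SD below the full-agonist control yet still positive, in both repeats and the earlier primary screen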); conditions: DAMGO, Fluo4 calcium flux, at 10 µM; hits give high values
Sequence of Short transient receptor potential channel 4 (Mus musculus) (Q9QUQ5 whole entry, looked up): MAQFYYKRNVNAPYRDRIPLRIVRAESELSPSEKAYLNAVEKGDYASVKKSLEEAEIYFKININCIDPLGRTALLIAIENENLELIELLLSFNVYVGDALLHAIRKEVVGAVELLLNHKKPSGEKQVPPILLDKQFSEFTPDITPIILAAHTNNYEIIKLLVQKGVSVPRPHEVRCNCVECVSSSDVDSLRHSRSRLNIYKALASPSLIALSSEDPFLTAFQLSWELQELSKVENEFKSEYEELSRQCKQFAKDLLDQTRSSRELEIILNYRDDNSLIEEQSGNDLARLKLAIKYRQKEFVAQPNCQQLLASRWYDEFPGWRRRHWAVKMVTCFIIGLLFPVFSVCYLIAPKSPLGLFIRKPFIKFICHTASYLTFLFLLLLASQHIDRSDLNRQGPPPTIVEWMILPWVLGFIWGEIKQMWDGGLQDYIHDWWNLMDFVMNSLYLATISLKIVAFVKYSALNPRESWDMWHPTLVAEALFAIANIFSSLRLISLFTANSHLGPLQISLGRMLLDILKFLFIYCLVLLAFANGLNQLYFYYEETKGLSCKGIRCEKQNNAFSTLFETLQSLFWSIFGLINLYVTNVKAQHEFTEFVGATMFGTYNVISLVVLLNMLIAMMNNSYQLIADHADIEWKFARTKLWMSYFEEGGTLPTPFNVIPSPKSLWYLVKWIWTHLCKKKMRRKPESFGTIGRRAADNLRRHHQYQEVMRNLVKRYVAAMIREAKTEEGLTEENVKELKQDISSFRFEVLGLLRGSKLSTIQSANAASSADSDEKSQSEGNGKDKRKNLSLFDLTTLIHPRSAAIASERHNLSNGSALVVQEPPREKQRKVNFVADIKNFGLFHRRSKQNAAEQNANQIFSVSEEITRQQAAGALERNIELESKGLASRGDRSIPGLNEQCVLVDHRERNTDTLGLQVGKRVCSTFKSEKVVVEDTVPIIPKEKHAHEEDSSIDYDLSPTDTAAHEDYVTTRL

[6] = target: Short transient receptor potential channel 4 (Mus musculus) (UniProt Q9QUQ5); assay: inhibitors of mouse TRPC4 channel, confirmation, cell-based, second round, Fluo4, HEK293 TRPC4beta/mu-opioid, 1 µM (AID 2637;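 active = calcium signal ratio cut to more than 3 SD under the fully stimulated control mean yet still positive, in both repeats and the primary screen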); conditions: Fluo4 calcium flux, DAMGO, at 1 µM; hits give high values
[7] = target: Short transient receptor potential channel 4 (Mus musculus) (UniProt Q9QUQ5); assay: TRPC4 positive allosteric modulators, dose response, cell-based, HEK293 TRPC4/mu-opioid, Fluo-4 calcium, EC20 DAMGO (AID 434941;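 active = earlier screen potentiator hit that boosts the TRPC4 ion channel at some dose, with a dose response; inactive = no potentiation, no dose response, or not a prior hit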;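 also: calcium entry triggered by an EC20 dose of DAMGO at the co-expressed mu-opioid receptor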)
[8] = target: Short transient receptor potential channel 4 (Mus musculus) (UniProt Q9QUQ5); assay: mouse TRPC4 channel inhibitors, dose response, cell-based, HEK293 TRPC4/mu-opioid, Fluo-4 calcium (AID 434942;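 active = primary screen inhibitor hit that blocks the TRPC4 channel at some tested dose, yielding a dose curve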)
[9] = target: Short transient receptor potential channel 6 (Mus musculus) (UniProt Q61143); assay: inhibition of mouse TRPC6 channel, confirmation, selectivity assay for TRPC4 inhibitor project, cell-based, HEK293, membrane potential dye, duplicate (AID 434948;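 active = active in primary screen and both duplicates, each dropping signal beyond three positive-control SD with fluorescence still positive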); conditions: HEK293 TRPC6, membrane potential dye fluorescence, at 10 µM; inhibition: hits give high values, stimulated with maximal-effect acetylcholine unless noted; outcome: stimulated with maximal-effect acetylcholine unless noted
Sequence of Short transient receptor potential channel 6 (Mus musculus) (Q61143 whole entry, looked up): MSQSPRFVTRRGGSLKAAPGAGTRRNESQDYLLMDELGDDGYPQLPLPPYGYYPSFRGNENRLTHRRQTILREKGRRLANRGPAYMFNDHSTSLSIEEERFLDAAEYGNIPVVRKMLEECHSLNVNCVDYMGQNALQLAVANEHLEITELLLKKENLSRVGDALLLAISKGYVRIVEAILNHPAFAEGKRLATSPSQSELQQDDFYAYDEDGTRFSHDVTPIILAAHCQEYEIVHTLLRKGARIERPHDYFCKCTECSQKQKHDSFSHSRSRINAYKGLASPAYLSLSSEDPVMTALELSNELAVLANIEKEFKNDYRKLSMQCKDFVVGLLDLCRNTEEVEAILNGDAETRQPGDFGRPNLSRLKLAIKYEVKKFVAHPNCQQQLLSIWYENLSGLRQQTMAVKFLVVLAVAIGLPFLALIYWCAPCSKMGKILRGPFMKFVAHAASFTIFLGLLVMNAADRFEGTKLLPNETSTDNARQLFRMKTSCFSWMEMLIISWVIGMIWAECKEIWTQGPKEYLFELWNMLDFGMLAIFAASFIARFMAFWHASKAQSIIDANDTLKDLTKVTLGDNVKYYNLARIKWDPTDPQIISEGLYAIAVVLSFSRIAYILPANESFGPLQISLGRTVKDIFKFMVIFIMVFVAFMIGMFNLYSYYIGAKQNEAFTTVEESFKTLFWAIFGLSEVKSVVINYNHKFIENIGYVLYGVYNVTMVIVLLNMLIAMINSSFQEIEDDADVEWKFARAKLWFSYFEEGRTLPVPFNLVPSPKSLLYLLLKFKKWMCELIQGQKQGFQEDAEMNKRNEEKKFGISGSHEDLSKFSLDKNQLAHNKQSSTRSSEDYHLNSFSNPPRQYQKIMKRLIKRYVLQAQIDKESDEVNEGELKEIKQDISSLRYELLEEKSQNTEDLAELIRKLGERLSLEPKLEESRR

[10] = target: Short transient receptor potential channel 6 (Mus musculus) (UniProt Q61143); assay: activation of mouse TRPC6 channel, confirmation, selectivity assay for TRPC4 activator project, cell-based, HEK293, membrane potential dye, duplicate (AID 434950;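 active = membrane potential signal rise above negative control mean plus 3 SD in both duplicates, also active in the earlier TRPC4 screen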;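 as to activation: 0% = buffer only wells and 100% = acetylcholine maximal-effect wells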); conditions: HEK293 TRPC6, membrane potential fluorescence, at 10 µM; hits give high values
[11] = target: Short transient receptor potential channel 6 (Mus musculus) (UniProt Q61143); assay: TRPC6 potentiation by TRPC4 potentiator hits, confirmation, selectivity assay for TRPC4 potentiator project, HEK293 cells, membrane potential dye, duplicate (AID 434952;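 active = compound raising the membrane signal above positive-control mean plus 3 SD in both repeats, and a primary screen hit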); conditions: HEK293 TRPC6, membrane potential dye fluorescence, at 10 µM; maximal acetylcholine added after compound unless noted
[12] = target: Short transient receptor potential channel 4 (Mus musculus) (UniProt Q9QUQ5); assay: calcium flux activators in TRPC4/5HT1a cells, counter-screen for TRPC4 activator project, cell-based, second counter screen, HEK293 TRPC4/5HT1a, Fluo-4 (AID 434977;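 active = calcium signal rise above buffer-control mean plus 5 SD in both duplicates, and also a hit in the primary screen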;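 as to activation: plate controls were assay buffer for no effect and maximal serotonin response for full effect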); conditions: Fluo-4 calcium flux, at 10 µM; hits give high values
[13] = calcium flux inhibitors in TRPC4/5HT1a cells, confirmation, counter-screen for TRPC4 inhibitor project, cell-based, second counter screen, HEK293 TRPC4/5HT1a, Fluo-4 (AID 434978;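 active = primary screen active whose calcium signal fell more than 3 SD beyond the full-serotonin control mean in both duplicate plates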;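 also: serotonin given first at submaximal then at maximal dose after compound preincubation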); conditions: Fluo-4 calcium flux, at 10 µM; inhibition: hits give high values, serotonin added to trigger calcium flux unless noted; outcome: serotonin added to trigger calcium flux unless noted
[14] = system: TRPC4 (mouse), co-expressed with 5HT1a in HEK293; assay: calcium flux potentiators in TRPC4/5HT1a cells, confirmation, counter-screen for TRPC4 potentiator project, cell-based, second counter screen, HEK293 TRPC4/5HT1a, Fluo-4 (AID 434979;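 active = signal rise over 3 SD above mean of control wells given weak agonist, in both repeats and first screen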); conditions: Fluo-4 calcium flux, at 10 µM; outcome: serotonin added at its EC20 dose unless noted; potentiation: hits give high values, serotonin added at its EC20 dose unless noted
[15] = calcium flux activation in mu-opioid HEK293 cells, confirmation, counter-screen for TRPC4 activator project, cell-based, HEK293 mu-opioid receptor line (AID 449723;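 active = hit in primary screen, with calcium signal over 5 SD above buffer well mean in both duplicates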;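 also: counter screen cells carry the mu-opioid receptor alone and lack TRPC4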); conditions: Fluo-4 calcium fluorescence, at 10 µM; hits give high values
[16] = calcium flux enhancement in mu-opioid HEK293 cells, confirmation, counter-screen for TRPC4 allosteric potentiator project, cell-based, HEK293 mu-opioid receptor line (AID 449724;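 active = calcium signal rise more than 3 SD above the low-dose agonist control mean, in both duplicate plates and the primary screen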); conditions: Fluo-4 calcium flux, at 10 µM; compound added before EC20 DAMGO stimulus unless noted
[17] = thallium flux activation in parental CHO cells, counter-screen for KCNQ1 potentiator project (AID 493006;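 active = duplicate-averaged activation above buffer control mean plus 5 SD of those controls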); conditions: parental CHO-K1 cells, FluxOR thallium flux, at 10 µM; hits give high values
[18] = target: Potassium voltage-gated channel subfamily KQT member 1 (Homo sapiens) (UniProt P51787); assay: KCNQ1 potassium channel potentiators, confirmation, FluxOR thallium flux, CHO cells, duplicates (AID 493007;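 active = potentiation averaged over duplicate wells exceeding buffer-only control mean by more than 3 SD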;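 as to outcome: cells depolarized by a potassium plus thallium sulfate stimulus after compound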;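 as to potentiation: 0% = buffer-only wells and 100% = R-L3 activator control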); conditions: KCNQ1 cell line, FluxOR thallium flux fluorescence, at 10 µM; hits give high values, % of reference activator effect, buffer zero
Sequence of Potassium voltage-gated channel subfamily KQT member 1 (Homo sapiens) (P51787 whole entry, looked up): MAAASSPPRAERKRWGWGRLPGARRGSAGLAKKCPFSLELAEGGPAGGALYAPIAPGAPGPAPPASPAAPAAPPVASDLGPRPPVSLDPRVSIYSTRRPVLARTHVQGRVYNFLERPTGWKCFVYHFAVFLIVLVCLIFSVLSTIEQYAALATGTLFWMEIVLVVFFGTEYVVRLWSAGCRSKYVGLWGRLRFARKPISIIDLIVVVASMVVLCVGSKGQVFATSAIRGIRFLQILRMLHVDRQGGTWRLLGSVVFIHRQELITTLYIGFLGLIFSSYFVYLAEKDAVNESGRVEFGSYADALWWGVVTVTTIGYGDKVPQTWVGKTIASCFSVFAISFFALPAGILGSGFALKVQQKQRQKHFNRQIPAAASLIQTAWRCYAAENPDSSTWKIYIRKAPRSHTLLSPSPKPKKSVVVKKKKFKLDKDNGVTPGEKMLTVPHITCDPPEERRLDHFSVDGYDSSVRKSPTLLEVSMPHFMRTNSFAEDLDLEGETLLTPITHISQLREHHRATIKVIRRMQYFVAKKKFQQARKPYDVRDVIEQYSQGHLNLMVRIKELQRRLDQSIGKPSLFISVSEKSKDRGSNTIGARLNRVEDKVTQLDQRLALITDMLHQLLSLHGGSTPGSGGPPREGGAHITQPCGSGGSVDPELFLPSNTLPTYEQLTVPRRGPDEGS

[19] = target: Potassium voltage-gated channel subfamily KQT member 2 (Rattus norvegicus) (UniProt O88943); assay: rat KCNQ2 channel potentiation, selectivity assay for KCNQ1 potentiator project, KCNQ2-CHO-K1 cells (AID 493009;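 active = mean duplicate potentiation above the buffer control mean plus 5 SD of buffer wells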;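 also: assay conditions were tuned for KCNQ1 rather than KCNQ2 modulators; signal is max minus min fluorescence divided by baseline after thallium stimulus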); conditions: FluxOR thallium flux fluorescence, at 10 µM; hits give high values, scaled: buffer 0, activator control 100
Sequence of Potassium voltage-gated channel subfamily KQT member 2 (Rattus norvegicus) (O88943 whole entry, looked up): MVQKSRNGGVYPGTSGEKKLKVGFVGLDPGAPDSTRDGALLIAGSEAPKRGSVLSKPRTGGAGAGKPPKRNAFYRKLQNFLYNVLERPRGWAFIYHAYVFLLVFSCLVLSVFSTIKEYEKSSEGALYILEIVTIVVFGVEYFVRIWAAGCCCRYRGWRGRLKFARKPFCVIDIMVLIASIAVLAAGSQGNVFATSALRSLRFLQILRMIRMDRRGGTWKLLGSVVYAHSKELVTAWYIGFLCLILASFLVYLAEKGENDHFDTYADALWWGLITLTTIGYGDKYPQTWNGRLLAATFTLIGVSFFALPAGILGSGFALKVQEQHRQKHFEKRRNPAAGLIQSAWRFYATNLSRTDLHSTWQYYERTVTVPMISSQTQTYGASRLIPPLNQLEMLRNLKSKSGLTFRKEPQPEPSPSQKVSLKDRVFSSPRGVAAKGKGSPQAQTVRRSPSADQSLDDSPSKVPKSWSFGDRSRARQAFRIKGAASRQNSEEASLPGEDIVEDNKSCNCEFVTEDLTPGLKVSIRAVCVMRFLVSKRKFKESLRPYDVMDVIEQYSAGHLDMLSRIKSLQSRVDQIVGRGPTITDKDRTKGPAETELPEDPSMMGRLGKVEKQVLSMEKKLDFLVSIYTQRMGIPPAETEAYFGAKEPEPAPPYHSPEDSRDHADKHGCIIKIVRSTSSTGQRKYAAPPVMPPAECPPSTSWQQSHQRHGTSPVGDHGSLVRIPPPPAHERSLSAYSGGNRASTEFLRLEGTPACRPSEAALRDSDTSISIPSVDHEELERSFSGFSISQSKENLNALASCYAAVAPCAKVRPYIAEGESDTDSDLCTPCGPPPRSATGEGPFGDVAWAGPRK

[20] = target: Potassium voltage-gated channel subfamily KQT member 1 (Homo sapiens) (UniProt P51787); assay: KCNQ1 channel current potentiators, confirmation, orthogonal assay for KCNQ1 potentiator project, IonWorks patch clamp, KCNQ1-CHO cells (AID 493184;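 active = current rise at least 3 SD above the untreated control mean in each of two repeat wells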); conditions: automated patch clamp current, at 10 µM
[21] = parental HEK293 membrane potential modulation, confirmation, counter-screen for TRPC6 modulator project, cell-based (AID 488924;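 active = membrane potential signal moves up or down beyond 5 SD from buffer-only wells, on both duplicate plates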); conditions: parental HEK293, membrane potential dye fluorescence; at 10 µM
[22] = modulation of acetylcholine-evoked membrane potential, parental HEK293, confirmation, counter-screen for TRPC6 modulator project, cell-based, second counter-screen, membrane potential dye (AID 488926;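 active = membrane potential signal drops by more than 5 SD from the mean control signal, in both duplicate plates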); conditions: parental HEK293, membrane potential dye fluorescence, at 10 µM, after compound, maximal acetylcholine stimulation; hits give high values
[23] = system: Transient receptor potential cation channel subfamily C member 4 (mouse); assay: TRPC4 modulation by TRPC6 hit compounds, confirmation, selectivity assay for TRPC6 modulator project, cell-based, HEK293 TRPC4/mu-opioid, membrane potential dye, mouse (AID 488927;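 active = membrane potential signal moved up or down beyond 5 SD of buffer control wells, in both duplicate plates, actives on both sides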;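 also: plate controls were assay buffer wells for no effect and DAMGO maximal-effect wells for full effect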); conditions: membrane potential fluorescence, at 10 µM
[24] = system: TRPC4 (transient receptor potential cation channel C4), mouse; assay: TRPC4 inhibition by TRPC6 hit compounds, confirmation, selectivity assay for TRPC6 modulator project, cell-based, second screen, HEK293 TRPC4/mu-opioid, membrane potential dye (AID 488928;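 active = drop in membrane potential signal beyond 5 SD of the control wells in both duplicate plates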;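 also: TRPC4 counter screen for TRPC6 hits run under conditions tuned for TRPC6 not TRPC4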); conditions: membrane potential dye fluorescence, at 10 µM, stimulated with maximal-effect DAMGO; hits give high values
[25] = target: Short transient receptor potential channel 6 (Mus musculus) (UniProt Q61143); assay: mouse TRPC6 channel inhibitors, confirmation, HEK293 cells, membrane potential dye, duplicate (AID 488960;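 active = fluorescence ratio falls more than 5 SD below the full-stimulation control mean, in both duplicate runs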;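 also: integrated fluorescence ratio of peak minus minimum over baseline after agonist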); conditions: ACh-evoked depolarization, at 10 µM; hits give high values
[26] = target: Short transient receptor potential channel 6 (Mus musculus) (UniProt Q61143); assay: mouse TRPC6 channel activators, confirmation, HEK293 cells, membrane potential dye, duplicate (AID 488961;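 active = ratio signal rise beyond 5 SD above unstimulated control wells' mean, seen in both duplicate runs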); conditions: HEK293-TRPC6 membrane potential dye fluorescence, FDSS; at 10 µM

COc1ccc(CNCCc2c[nH]c3ccccc23)c(OC)c1C
active: activation [1] 151% | activation [10] 63.5% | activation [12] 13.6%
inactive: outcome [2] | outcome [3] | outcome [4] | outcome [5] | outcome [6] | outcome [7] | outcome [8] | outcome [9] | outcome [11] | outcome [13] | outcome [14] | outcome [15] | outcome [16]

COc1ccc(CNCCc2c[nH]c3ccccc23)cc1OC
active: activation [1] 110% | activation [10] 28%
inactive: outcome [2] | outcome [3] | outcome [4] | outcome [5] | outcome [6] | outcome [7] | outcome [8] | outcome [9] | outcome [11] | outcome [12] | outcome [13] | outcome [14] | outcome [15] | outcome [16]

c1ccc2oc(N3CCNCC3)nc2c1
active: activation [1] 81% | activation [2] 53% | potentiation [4] 19% | activation [12] 24.8% | potentiation [14] 31.8%
inactive: outcome [3] | outcome [5] | outcome [6] | outcome [7] | outcome [8] | outcome [9] | outcome [10] | outcome [11] | outcome [13] | outcome [15] | outcome [16]

COc1cc(-n2c(=S)[nH]c3ccccc3c2=O)c(Cl)cc1Cl
inactive: outcome [17] | outcome [18] | outcome [19] | outcome [20]

CN(C)C=C1C(=O)N(C2CCCCC2)C(=O)N(C2CCCCC2)C1=O
inactive: outcome [2] | outcome [3] | outcome [4] | outcome [5] | outcome [6] | outcome [7] | outcome [8] | outcome [9] inactive [setting not given] | outcome [10] | outcome [11] inactive [setting not given] | outcome [13] inactive [setting not given] | outcome [14] inactive [setting not given] | outcome [16] inactive [setting not given]
active: activation [1] 83% | activation [12] 124% | activation [15] 39.4%

CC1(C)Cc2c(C#N)c(N3CCNCC3)nc(-c3ccco3)c2CS1
inactive: outcome [21] | outcome [22] | outcome [26]
active: percent change from control (negative = decrease, positive = increase) [23] -14.5% | inhibition [24] 76.5% | inhibition [25] 62.5%

CN(C)C(CNC(=O)Cc1ccc(Br)cc1)c1ccccc1 (centres undefined)
inactive: outcome [3] | outcome [4] | outcome [5] | outcome [6] | outcome [7] | outcome [8] | outcome [9] | outcome [11] | outcome [12] | outcome [13] | outcome [14] | outcome [15] | outcome [16]
active: activation [1] 96% | activation [2] 133% | activation [10] 38.5%

Brc1ccc2c(c1)C(OC1CN3CCC1CC3)c1ccccc1CS2 (centres undefined)
inactive: outcome [17] | outcome [19] | outcome [20]
active: potentiation [18] 40.5%
